Hits are enriched below; roughly 7.9% of the tested compounds scored in any of these assays.
MCF10A rerep = induces DNA re-replication in MCF 10a normal breast cells; MCF 10A DNA re-replication, Hoechst nuclear intensity, 48 h; Potency, µM (highest dose often 46.1 µM), hits mostly activators; actives 2.9% (n = 350,000); AID 624296; note: nearly all actives have a fitted effect of over 50% in size
KB-V1 cytotox = kills drug-selected multidrug resistant KB-V1 cells. KB-V1 MDR cells viability, CellTiter-Glo, 72 h. Potency, µM (top dose mostly 46.1 µM), hits mostly cytotoxic. actives 3.4% (n = 400,000); note: nearly all actives have a fitted effect of over 60% in size
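In this primary screen, KB-V1 cells overexpressing P-gp are incubated with library compounds (lowest to highest concentration) for 72 h at 37 degrees C before a luminescent ATP viability read.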
HT1080NT lethal = kills 2HG-producing HT-1080-NT fibrosarcoma cells; Potency, µM (titrated, usually from 46.1 µM), usual class: cytotoxic; HT-1080-NT fibrosarcoma viability, CellTiter-Glo ATP luminescence, 48 h; actives 1.6% (n = 360,000); AID 686970;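 note: NT is the 2HG producing partner of a matched IDH1 knockdown line; nearly all actives have a fitted effect of over 55% in size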
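A 48-hour cytotoxicity screen used HT-1080-NT cells plated 2 hours before compound delivery. ATP-based CellTiter-Glo luminescence measured viability, normalized to DMSO and no-cell controls.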
SW480 rerep = inducers of DNA re-replication in SW480 colon cancer cells; actives 1.8% (n = 340,000); SW480 DNA re-replication, Hoechst DNA content imaging, 48 h; AID 624297; Potency, µM (titrated, usually from 46.1 µM), most hits filed as activators; note: nearly all actives have a fitted effect of over 55% in size
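Cells (250 per well) received 23 nL compound or DMSO by pin tool and were kept 48 hr at 37 C, 5% CO2. Nuclei were then stained with Hoechst for 40 min and scanned for DNA content.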
KB-3-1 tox = kills parental KB-3-1 adenocarcinoma cells; KB-3-1 viability, CellTiter-Glo ATP luminescence, 72 h; actives 1.4% (n = 400,000); Potency, µM (series often up to 46.1 µM), actives largely listed as cytotoxic; note: nearly all actives have a fitted effect of over 60% in size
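KB-3-1 cells, DMEM (no phenol red) + 10% FBS; compound by pin transfer, 72 h, 37 °C. Readout: CellTiter-Glo luminescence after 10 min. Data normalized, curve-fitted.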
HT1080 IDH1KD tx = HT-1080 IDH1 knockdown cell toxicity (counter line); HT-1080 IDH1 knockdown viability, ATP luminescence, 48 h; Potency, µM (titrated, usually from 46.1 µM), actives largely listed as cytotoxic; actives 2% (n = 360,000)
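In this qHTS, HT-1080 cells depleted of IDH1 are exposed for 48 h at 37 °C to compound titrations. Toxicity is scored from CellTiter-Glo luminescence, with DMSO as full viability and medium alone as none.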
Large screens that a line does not name were inactive. Calls come from the whole dose curve; as a rule, active = well fitted curve in the direction sought with a large enough effect; inconclusive = small, poorly fitted or top-dose-only effect, or another doubt; inactive = no such curve, though single readings can be large; an effect the other way counts as inactive or inconclusive.

COc1cccc(NC(=O)N2CCN(c3nc(-c4cccc(OC)c4)cs3)CC2)c1	KB-V1 cytotox 16µM, SW480 rerep inconclusive, KB-3-1 tox inconclusive
Cc1c(/C=N/NC(=O)C(C)(C)Oc2ccc(Cl)cc2)cnn1C	none
O=C(CNC(=O)N1CC(=O)Nc2ccccc21)Nc1ccccc1F	none
O=[N+]([O-])c1nn(-c2ccc3c(c2)OCCO3)n(O)c1=NC1CCN(Cc2ccccc2)CC1	SW480 rerep 7.3µM
COc1ccc(S(=O)(=O)Cc2ccc(C(=O)NCc3ccco3)o2)cc1	none
CC(C)c1nc2ccccc2n1CC(O)COC1CCCCC1 (stereo not given)	KB-V1 cytotox inconclusive
Cc1ccc(-c2nnc(Sc3nc4ccccc4o3)c3ccccc23)cc1	MCF10A rerep 8.2µM, HT1080NT lethal inconclusive, SW480 rerep inconclusive, HT1080 IDH1KD tx 11.2µM
Cc1ccc(-n2c(C)cc(C(=O)COc3cccnc3[N+](=O)[O-])c2C)cc1	MCF10A rerep 21µM, SW480 rerep inconclusive
CCOC(=O)N1CCC2(CC1)C(C#N)=C(N)Oc1c2sc2nc(C)cc(C)c12	MCF10A rerep 7.3µM, HT1080NT lethal inconclusive, SW480 rerep inconclusive, HT1080 IDH1KD tx inconclusive
Cc1ccc(CN2C(=O)N/C(=C\c3ccc(N4CCOCC4)cc3)C2=O)cc1	SW480 rerep 15µM
O=C(C[C@H]1C/C=C\C[C@H](Cc2ccc(F)cc2)C(=O)O[C@@H](c2ccccc2)CNC1=O)N[C@@H](CO)Cc1ccccc1	KB-V1 cytotox inconclusive
COc1ccc(C(C[N+](=O)[O-])c2c(C)[nH]n(-c3ccccc3)c2=O)cc1 (stereo not given)	MCF10A rerep 12µM, HT1080NT lethal inconclusive, SW480 rerep inconclusive
COc1ccc([C@H]2C[C@@H](n3cc(C4CC4)nn3)[C@H](O)CN2CC2CCCCC2)cc1	KB-V1 cytotox inconclusive, HT1080NT lethal inconclusive, KB-3-1 tox 16.4µM, HT1080 IDH1KD tx inconclusive (no result: MCF10A rerep, SW480 rerep)
Cc1nc(-c2cccc(S(=O)(=O)N3CCC(C)CC3)c2)cs1	none
CN1CCN(C(=S)c2ccc(OCC(=O)Nc3cccc(C(F)(F)F)c3)cc2)CC1	MCF10A rerep inconclusive, KB-V1 cytotox inconclusive
CC(C)(C)S(=O)(=O)/C(C#N)=N/Nc1ccc(Cl)cc1	MCF10A rerep inconclusive, KB-V1 cytotox inconclusive, HT1080NT lethal inconclusive, KB-3-1 tox inconclusive, HT1080 IDH1KD tx inconclusive
COCc1c(C(=O)N2CCN(c3ccccc3C)CC2)oc2ccccc12	KB-V1 cytotox 20.6µM
Cc1ccc(S(=O)(=O)Nc2ccc(-c3nc4ccc(C)cc4s3)cc2)cc1	MCF10A rerep 23µM, SW480 rerep inconclusive
CC(=O)Nc1ccc(S(=O)(=O)N(CCCN2CCOCC2)Cc2cccs2)cc1	MCF10A rerep 1.2µM
CC(=O)Oc1ccccc1Cn1c(C)c(C(=O)NCc2cccc([N+](=O)[O-])c2)sc1=O	KB-V1 cytotox 18µM (no result: MCF10A rerep, SW480 rerep)
O=C(CSc1ccc(-c2ccc(F)cc2)nn1)N1CCCCC1	HT1080NT lethal inconclusive, HT1080 IDH1KD tx inconclusive
CC(C)(C)c1ccc(C(=O)N2CCN(c3ccc(N4CCOCC4)nn3)CC2)cc1	KB-V1 cytotox inconclusive
O=C(O)CN(c1cccc(C(F)(F)F)c1)S(=O)(=O)c1ccccc1	none
CCOC(=O)c1c(C)sc(-c2c(-c3ccc(OC)c(F)c3)[nH]c3[nH]c(=O)[nH]c(=O)c23)c1O	none (no result: MCF10A rerep, HT1080NT lethal, SW480 rerep, HT1080 IDH1KD tx)
COc1ccc(C(C(=O)NC2CCCC2)N(C(=O)c2snc(-c3ccc(F)cc3)c2N)c2ccc(F)cc2)cc1 (stereo not given)	MCF10A rerep inconclusive, KB-V1 cytotox inconclusive, HT1080NT lethal inconclusive, SW480 rerep 16.4µM, KB-3-1 tox inconclusive, HT1080 IDH1KD tx inconclusive
O=C(c1cccc(S(=O)(=O)NCc2ccccc2)c1)N1CCN(c2cccc(C(F)(F)F)c2)CC1	MCF10A rerep inconclusive, KB-V1 cytotox 16µM, HT1080NT lethal inconclusive, SW480 rerep inconclusive, KB-3-1 tox inconclusive, HT1080 IDH1KD tx inconclusive
CC(C)(Oc1ccc(Br)cc1)C(=O)N1CCc2ccccc21	MCF10A rerep inconclusive, KB-V1 cytotox 20.6µM
COC(=O)C1CCN(Cc2cc(=O)oc3cc(OC)ccc23)CC1	none
O=C(O)c1ccccc1NC(c1ccccc1)c1ccc2cccnc2c1O (stereo not given)	MCF10A rerep inconclusive, KB-V1 cytotox inconclusive, SW480 rerep inconclusive, KB-3-1 tox inconclusive, HT1080 IDH1KD tx 8.2µM
Cc1cccc2nc(CSc3ccccc3C(=O)O)cn12	none
CCOc1ccc(OCC)c(S(=O)(=O)NCc2ccc3c(c2)OCO3)c1	none
Cc1nn(-c2nc3ccccc3[nH]2)c(N)c1-c1ccc(Cl)cc1	MCF10A rerep inconclusive, KB-V1 cytotox 18µM, SW480 rerep inconclusive, KB-3-1 tox inconclusive
COc1ccccc1CCN=C(N)NS(=O)(=O)c1ccc(C)cc1	none
COc1cc(/C=N/n2nnnc2Nc2ccccc2)cc(OC)c1OC	KB-V1 cytotox 2.6µM
N#Cc1ccc(C(=O)Nc2cc(S(=O)(=O)Nc3ccc(Cl)cc3)ccc2N2CCCCC2)cc1	none
Cc1ccc(-c2cc(C(F)(F)F)n3nc(C(=O)N4CCN5CCCC5C4)cc3n2)cc1 (stereo not given)	MCF10A rerep inconclusive, HT1080NT lethal inconclusive, SW480 rerep inconclusive, HT1080 IDH1KD tx inconclusive
COC(=O)C(NC(=O)c1ccccc1C(=O)O)c1ccc2ccccc2c1 (stereo not given)	none
Cc1ncccc1C(=O)N1CCCC(c2cc(C(=O)Nc3ccc(C(C)(C)C)cc3)no2)C1 (stereo not given)	HT1080NT lethal 21µM, HT1080 IDH1KD tx inconclusive (no result: MCF10A rerep, SW480 rerep)
NC(=O)CSc1nnc(-c2cnccn2)n1-c1ccccc1	none
COc1cc2c(cc1OC)C1(Nc3c-2c(Cc2ccccc2)nn3-c2ccccc2)C(=O)Nc2ccccc21 (stereo not given)	MCF10A rerep 6.5µM, HT1080NT lethal inconclusive, SW480 rerep inconclusive, KB-3-1 tox inconclusive, HT1080 IDH1KD tx inconclusive
CC(=O)c1c(C)[nH]c(C(=O)CSc2ncnc3sc(-c4ccccc4)cc23)c1C	KB-V1 cytotox 7.3µM, HT1080 IDH1KD tx inconclusive (no result: SW480 rerep)
O=C(Nc1ccccc1F)c1ccc(CN2CCc3ccccc3C2)cc1	MCF10A rerep inconclusive, KB-V1 cytotox 21µM, SW480 rerep inconclusive, KB-3-1 tox 9.2µM
O=C1NC2CCc3nc4ccccc4c(=O)n3C2=Nc2ccccc21 (stereo not given)	none
Cn1c(Sc2ccc(Br)cc2)c(C=O)c2ccccc21	MCF10A rerep inconclusive, KB-V1 cytotox inconclusive, HT1080NT lethal inconclusive, SW480 rerep inconclusive, KB-3-1 tox inconclusive, HT1080 IDH1KD tx 26µM
O=[N+]([O-])c1ccc(/C=N/NC(=S)Nc2ccccc2F)o1	none
